This is a sample that favours compounds with a hit; in the whole collection about 4.7% have one here.
TRHR agonist: qHTS for Small Molecule Agonists and Allosteric Enhancers of Human TRH Receptor: Primary Screen for Agonists. Thyrotropin-releasing hormone receptor (Homo sapiens), P34981. TRHR cells, calcium flux fluo-8, FDSS agonist mode. activation, % at 2 µM. actives 0.18% (n = 360,000). AID 493084, 2011
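Fluo-8-loaded TRHR cells; 10 s baseline, compound added, kinetic Ca2+ fluorescence read 1/s, agonist mode.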
D1 agonist: Allosteric Agonists of the Human D1 Dopamine Receptor: qHTS. activation, % at 2 µM. AID 504660, 2011. HEK293 T-REx D1 cells, calcium flux, agonist mode. actives 1% (n = 360,000). D(1A) dopamine receptor (Homo sapiens), P21728
Target sequence (P21728 whole entry, looked up): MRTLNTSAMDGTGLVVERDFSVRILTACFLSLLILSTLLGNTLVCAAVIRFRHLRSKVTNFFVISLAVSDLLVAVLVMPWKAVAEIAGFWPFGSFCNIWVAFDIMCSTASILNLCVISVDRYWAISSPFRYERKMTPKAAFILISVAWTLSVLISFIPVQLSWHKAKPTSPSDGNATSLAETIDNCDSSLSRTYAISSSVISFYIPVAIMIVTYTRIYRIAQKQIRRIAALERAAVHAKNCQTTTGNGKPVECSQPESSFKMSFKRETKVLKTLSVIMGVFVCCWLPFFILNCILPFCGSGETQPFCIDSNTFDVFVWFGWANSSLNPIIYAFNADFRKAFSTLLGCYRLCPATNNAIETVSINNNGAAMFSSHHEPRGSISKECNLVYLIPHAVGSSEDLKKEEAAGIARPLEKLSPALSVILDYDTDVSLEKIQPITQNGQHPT
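Inducible HEK293 T-REx D1 cells, force-coupled to calcium signalling, were plated at 4000 cells/well with tetracycline and held overnight at 30 C. After no-wash calcium dye loading, compound-evoked calcium rise over 180 s flagged agonists.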
TRHR PAM: qHTS for Small Molecule Agonists and Allosteric Enhancers of Human TRH Receptor: Primary Screen for Enhancers | enhancement, % at 2 µM | TRHR cells, fluo-8 calcium fluorescence, EC20 TRH enhancement | Thyrotropin-releasing hormone receptor (Homo sapiens), P34981 | AID 493056, 2011 | actives 0.66% (n = 360,000); in the data active = enhancement above about 30%
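TRHR-expressing cells loaded with fluo-8 calcium dye were read kinetically (ex 480/em 530) during compound addition, then stimulated with an EC20 of TRH (10 nM final). Enhancement of the Gq-mediated intracellular calcium response was scored.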
D1 antag: Antagonist of Human D 1 Dopamine Receptor: qHTS. HEK293 TREx D1 cells, calcium flux, dopamine EC80; active compounds read low. activity change, negative = inhibition, % at 10 µM. actives 3.2% (n = 360,000); in the data active = activity change below about -30%
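Antagonism measured as reduced calcium response to an EC80 dopamine addition following 180 s compound pre-read; cells were inducible HEK293 Trex D1 plated overnight at 30 C, read kinetically at 1 cycle/sec.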
D1 PAM: Potentiators of Human D1 Dopamine Receptor: qHTS; D(1A) dopamine receptor (Homo sapiens), P21728; HEK293 TREx D1 cells, calcium flux, dopamine EC20 potentiation; potentiation, % at 10 µM; actives 0.036% (n = 360,000); in the data active = potentiation above about 30%
Large screens that a line does not name were inactive. Cut-off read from the data, not from the text of the source, unless noted: active = activation above about 30%; inactive = the rest.

COc1ccc2oc(=O)c(C(=O)NCc3ccc(C)cc3)cc2c1	D1 antag -37
CCOC(=O)C1CCN(C(=O)Cc2ccc(-c3ccccc3)cc2)CC1	none
COc1ccc(-c2oc3ccccc3c2C#CC(C)(C)O)cc1	TRHR PAM 31 (no result: D1 antag)
CN(C)c1ccc(/C=C/C(=O)c2c(O)c3ccccc3oc2=O)cc1	TRHR agonist 38, D1 agonist 156
Cc1ccc(N2CC(C(=O)N3CCC(C(=O)Nc4nnc(C(C)C)s4)CC3)CC2=O)cc1 (stereo unspecified)	none
Cc1ccc(C)c(OCc2cc(C(=O)NC3CCOC(C)(C)C3)no2)c1 (stereo unspecified)	none
CC(c1ccccc1)N1CCC(CNC(=S)Nc2cccc(Cl)c2)C1 (stereo unspecified)	D1 agonist 45, D1 antag -54
CCOc1ccc(NC(=O)c2oc3ccccc3c2NC(=O)Cc2cccs2)cc1	none
CCC(C(=O)OCC(=O)NC(=O)c1ccccc1OC)c1ccccc1 (stereo unspecified)	none
CC(=O)c1c(C)[nH]c(C(=O)Nc2ccc(Cl)cc2)c1C	D1 agonist 33, TRHR PAM 36, D1 antag -63
COc1cccc(-c2c[nH]c(=O)[nH]c2=O)c1	none
CC(=O)Nc1ccc(S(=O)(=O)N2CCSC2c2ccco2)cc1 (stereo unspecified)	none
N#CC1=C(S)N(c2ccccc2)C(c2ccc(-c3ccc(Cl)c(Cl)c3)o2)NC1=O (stereo unspecified)	D1 agonist 63
CCN(CC(=O)Nc1sc2c(c1C#N)CCC(C)C2)Cc1nc2ccccc2c(=O)[nH]1 (stereo unspecified)	D1 antag -60.9
CC1CCC(NC(=O)C2(C)Cc3ccccc3C(=O)N2Cc2ccc(Cl)cc2)CC1 (stereo unspecified)	D1 antag -52.3
COCCCn1c(=N)c(C(=O)NC2CCCC2)cc2c(=O)n3cc(C)ccc3nc21	D1 agonist 86
O=C(OCn1ncc(Br)c(Br)c1=O)c1ccccc1Cl	none
CCOC(=O)c1ccccc1NC(=O)c1cnn(-c2ccc(OC)cc2)c1C1CCN(C(=O)OC(C)(C)C)CC1	none
COc1ccccc1N1CCN(CCCNC(=O)c2cnn(-c3ccc(C)c(C)c3)c2C2CCN(C(=O)OC(C)(C)C)CC2)CC1	none
Cc1sc(NC(=O)CSc2nnnn2C2CCCCC2)c(C#N)c1C	D1 antag -33.5
COC(=O)c1cc(NC(=O)c2cccc([N+](=O)[O-])c2C)ccc1Cl	none
Cc1ccc(NC(=O)C2CCN(S(=O)(=O)c3c(C)noc3C)CC2)c(C)c1	none
CCOC(=O)C1=C(N)Oc2cc(C)[nH]c(=O)c2C1c1ccncc1 (stereo unspecified)	none
CC(=O)N1CCCC1c1nc2ccccc2n1Cc1cccc(Cl)c1 (stereo unspecified)	D1 antag -33
CC1CCCN(CCCNC(=O)c2ccc3c(c2)N(Cc2ccc(F)cc2)C(=O)c2ccccc2S3=O)C1 (stereo unspecified)	D1 agonist 39
Cc1ccccc1-c1ncc(CN2CCC(CO)(CCCc3ccccc3)CC2)cn1	D1 antag -55
CN1CCC(=O)N([C@H](CSc2ccc(Br)cc2)Cc2ccccc2)CC1	none
CC1(C)Cc2c(cnn2-c2ccccc2)C(NC(=O)CCN2CCCCO2)C1 (stereo unspecified)	none
CCC(CC)c1nn2c(=O)cc(COc3ccc(NC(=O)c4cccc(C)c4)cc3)nc2s1	none
CCOc1ccccc1Nc1nnc(-c2cc3cc(OC)ccc3oc2=O)s1	D1 agonist 56
CCc1nn(CC(=O)NCCN(CC)CC)c(=O)c2cc3occc3n12	none
Cc1cc(C)cc(NC(=O)CN2C(=O)c3ccccc3Sc3ncccc32)c1	none
COCCCNc1nc2c(c(=O)n(Cc3ccc(OC)cc3)c(=O)n2C)n1C	none
Cc1ccc(-n2c(=O)c3sc4ccccc4c3n(CC(=O)NC3CCCC3)c2=O)cc1C	D1 antag -45
O=C(NC(=S)Nc1cccnc1)c1cc2ccccc2o1	D1 antag -45

Screening data as filed in PubChem BioAssay.
